Results filed as inconclusive are left out. Calls of active or inactive are those of the source. Unless noted, calls come from the whole dose curve; as a rule, active = well fitted curve in the direction sought with a large enough effect; inconclusive = small, poorly fitted or top-dose-only effect, or another doubt; inactive = no such curve, though single readings can be large; an effect the other way counts as inactive or inconclusive.
Assays:
[1] = molecular target: ATP-dependent 6-phosphofructokinase (Trypanosoma brucei brucei) (UniProt O15648); test: qHTS Assay to Find Inhibitors of T. brucei phosphofructokinase: hit validation (AID 492961); note: % is set by controls: 0 for no effect and ±100 for the full control effect
In short: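 Luminescence from ADP-Glo reports ADP generated as T. brucei PFK (1.25 nM) phosphorylates 0.5 mM fructose-6-phosphate using 0.1 mM ATP. Reactions ran 45 min at room temperature, pH 8.0.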

[2] = molecular target: Ubiquitin carboxyl-terminal hydrolase 1 (Homo sapiens) (UniProt O94782); test: Inhibitors of USP1/UAF1: Pilot qHTS (AID 504865);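 note: rhodamine fluorescence freed from ubiquitin-rhodamine substrate followed over time; top concentration of the series differs between compounds; % is set by controls: 0 for no effect and ±100 for the full control effect; nearly all actives have a fitted effect of over 35% in size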
In short: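 USP1/UAF1 complex (1nM) preincubated with compound 15 min at room temperature, then Ub-Rho substrate (150nM final) added. Fluorescence read kinetically at 480/540 nm, 6 reads every 60 seconds. Buffer: 50mM HEPES pH 7.8, 0.5mM EDTA, 0.1 mg/ml BSA, 1mM TCEP, 0.01% Tween-20.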

[3] = molecular target: Luciferin 4-monooxygenase (Photinus pyralis) (UniProt P08659); test: Biochemical firefly luciferase enzyme assay for NPC (AID 624030);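 note: purified P. pyralis luciferase at 10 nM with luciferin and ATP substrate; 0% = DMSO and -100% = full luciferase inhibition by PTC124 control; nearly all actives have a fitted effect of over 70% in size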
In short: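 Purified P. pyralis luciferase at 10 nM in 50 mM Tris Acetate (final), luminescence read within 5 minutes of enzyme addition to compounds. Activity normalised to PTC124 versus DMSO; concentration-response curves classed by r2, magnitude and activity.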

[4] = S16 Schwann cell viability assay (CellTiter-Glo assay) (AID 624031);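 note: native untransfected S16 rat Schwann cells; plate controls were DMSO-treated cells for no effect and cell-free wells for full effect; nearly all actives have a fitted effect of over 70% in size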
In short: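 Counter-screen for cytotoxicity: parental S16 rat Schwann cells lacking the PMP22 reporters, treated 24 h with compound, viability from cellular ATP by CellTiter-Glo luminescence, normalized to DMSO (0%) and no-cell wells.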

[5] = S16 Schwann cell PMP22 intronic element firefly luciferase assay (AID 624032);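 note: plate controls were DMSO for no effect and PTC124 positive control mean for full effect; nearly all actives have a fitted effect of over 30% in size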
In short: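 Rat S16 Schwann cells stably carrying firefly luciferase driven by a PMP22 intronic element, in 10% FBS, treated 24 h at 37 C. ONE-Glo luminescence normalized to PTC124 control and DMSO (0%); curves classed by r2, magnitude and activity.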

[6] = S16 Schwann cell PMP22 intronic element beta-lactamase assay (AID 624044; calls by dose curve;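 note: 0% = DMSO and -100% = potassium clavulanate positive control; nearly all actives have a fitted effect of over 15% in size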); details: S16 rat Schwann cells, PMP22 element beta-lactamase FRET, 24 h; ratio activity, negative = inhibition: at 38.3 µM (top of the series)
In short: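 Rat S16 Schwann cells with beta-Lac driven by a PMP22 intronic element, compound-treated 24 h at 37 °C. LiveBLAzer FRET B/G read: 460 nm normalized to potassium clavulanate vs DMSO; 535 nm FRET as viability; concentration-effect curves classified.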

[7] = qHTS profiling for inhibitors of Plasmodium falciparum proliferation (AID 504749);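 note: 0% = DMSO vehicle and full inhibition = artemisinin control; nearly all actives have a fitted effect of over 60% in size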; details: P. falciparum in erythrocytes, SYBR Green DNA, 72 h, at 28.7 µM (top of the series)
In short: (§1)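 Readout was DNA-dye fluorescence from lysed cultures, ex 485/em 535 nm. Parasitized red cells had grown 72 h with compound; data scaled between 0.29 uM artemisinin and DMSO wells and corrected using vehicle-only plates.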

3D7 = test: as above; details: P. falciparum in erythrocytes, SYBR Green DNA, 72 h; series mostly up to 28.7 µM
In short: as §1

7G8 = test: as above; details: P. falciparum in erythrocytes, SYBR Green DNA, 72 h; series mostly up to 28.7 µM
In short: as §1

AA1029 = test: as above; details: P. falciparum in erythrocytes, SYBR Green DNA, 72 h; series mostly up to 28.7 µM
In short: as §1

AS120 = test: as above; details: P. falciparum in erythrocytes, SYBR Green DNA, 72 h; series mostly up to 28.7 µM
In short: as §1

ATS189 = test: as above; details: P. falciparum in erythrocytes, SYBR Green DNA, 72 h; series mostly up to 28.7 µM
In short: as §1

ATS95 = test: as above; details: P. falciparum in erythrocytes, SYBR Green DNA, 72 h; series mostly up to 28.7 µM
In short: as §1

C2A = test: as above; details: P. falciparum in erythrocytes, SYBR Green DNA, 72 h; series mostly up to 28.7 µM
In short: as §1

CP185 = test: as above; details: P. falciparum in erythrocytes, SYBR Green DNA, 72 h; series mostly up to 28.7 µM
In short: as §1

CP191 = test: as above; details: P. falciparum in erythrocytes, SYBR Green DNA, 72 h; series mostly up to 28.7 µM
In short: as §1

CP192 = test: as above; details: P. falciparum in erythrocytes, SYBR Green DNA, 72 h; series mostly up to 28.7 µM
In short: as §1

CP194 = test: as above; details: P. falciparum in erythrocytes, SYBR Green DNA, 72 h; series mostly up to 28.7 µM
In short: as §1

CP201 = test: as above; details: P. falciparum in erythrocytes, SYBR Green DNA, 72 h; series mostly up to 28.7 µM
In short: as §1

CP203 = test: as above; details: P. falciparum in erythrocytes, SYBR Green DNA, 72 h; series mostly up to 28.7 µM
In short: as §1

CP211 = test: as above; details: P. falciparum in erythrocytes, SYBR Green DNA, 72 h; series mostly up to 28.7 µM
In short: as §1

CP215 = test: as above; details: P. falciparum in erythrocytes, SYBR Green DNA, 72 h; series mostly up to 28.7 µM
In short: as §1

CP217 = test: as above; details: P. falciparum in erythrocytes, SYBR Green DNA, 72 h; series mostly up to 28.7 µM
In short: as §1

CP237 = test: as above; details: P. falciparum in erythrocytes, SYBR Green DNA, 72 h; series mostly up to 28.7 µM
In short: as §1

CP238 = test: as above; details: P. falciparum in erythrocytes, SYBR Green DNA, 72 h; series mostly up to 28.7 µM
In short: as §1

CP247 = test: as above; details: P. falciparum in erythrocytes, SYBR Green DNA, 72 h; series mostly up to 28.7 µM
In short: as §1

CP250 = test: as above; details: P. falciparum in erythrocytes, SYBR Green DNA, 72 h; series mostly up to 28.7 µM
In short: as §1

CP252 = test: as above; details: P. falciparum in erythrocytes, SYBR Green DNA, 72 h; series mostly up to 28.7 µM
In short: as §1

CP256 = test: as above; details: P. falciparum in erythrocytes, SYBR Green DNA, 72 h; series mostly up to 28.7 µM
In short: as §1

CP260 = test: as above; details: P. falciparum in erythrocytes, SYBR Green DNA, 72 h; series mostly up to 28.7 µM
In short: as §1

CP262 = test: as above; details: P. falciparum in erythrocytes, SYBR Green DNA, 72 h; series mostly up to 28.7 µM
In short: as §1

CP265 = test: as above; details: P. falciparum in erythrocytes, SYBR Green DNA, 72 h; series mostly up to 28.7 µM
In short: as §1

CP266 = test: as above; details: P. falciparum in erythrocytes, SYBR Green DNA, 72 h; series mostly up to 28.7 µM
In short: as §1

CP268 = test: as above; details: P. falciparum in erythrocytes, SYBR Green DNA, 72 h; series mostly up to 28.7 µM
In short: as §1

CP269 = test: as above; details: P. falciparum in erythrocytes, SYBR Green DNA, 72 h; series mostly up to 28.7 µM
In short: as §1

CP286 = test: as above; details: P. falciparum in erythrocytes, SYBR Green DNA, 72 h; series mostly up to 28.7 µM
In short: as §1

CP291 = test: as above; details: P. falciparum in erythrocytes, SYBR Green DNA, 72 h; series mostly up to 28.7 µM
In short: as §1

CP297 = test: as above; details: P. falciparum in erythrocytes, SYBR Green DNA, 72 h; series mostly up to 28.7 µM
In short: as §1

CP305 = test: as above; details: P. falciparum in erythrocytes, SYBR Green DNA, 72 h; series mostly up to 28.7 µM
In short: as §1

CP315 = test: as above; details: P. falciparum in erythrocytes, SYBR Green DNA, 72 h; series mostly up to 28.7 µM
In short: as §1

CP325 = test: as above; details: P. falciparum in erythrocytes, SYBR Green DNA, 72 h; series mostly up to 28.7 µM
In short: as §1

CP329 = test: as above; details: P. falciparum in erythrocytes, SYBR Green DNA, 72 h; series mostly up to 28.7 µM
In short: as §1

CP335 = test: as above; details: P. falciparum in erythrocytes, SYBR Green DNA, 72 h; series mostly up to 28.7 µM
In short: as §1

DFO2036 = test: as above; details: P. falciparum in erythrocytes, SYBR Green DNA, 72 h; series mostly up to 28.7 µM
In short: as §1

DIV14 = test: as above; details: P. falciparum in erythrocytes, SYBR Green DNA, 72 h; series mostly up to 28.7 µM
In short: as §1

DIV17 = test: as above; details: P. falciparum in erythrocytes, SYBR Green DNA, 72 h; series mostly up to 28.7 µM
In short: as §1

DIV30 = test: as above; details: P. falciparum in erythrocytes, SYBR Green DNA, 72 h; series mostly up to 28.7 µM
In short: as §1

Dd2 = test: as above; details: P. falciparum in erythrocytes, SYBR Green DNA, 72 h; series mostly up to 28.7 µM
In short: as §1

ECU = test: as above; details: P. falciparum in erythrocytes, SYBR Green DNA, 72 h; series mostly up to 28.7 µM
In short: as §1

FAB9 = test: as above; details: P. falciparum in erythrocytes, SYBR Green DNA, 72 h; series mostly up to 28.7 µM
In short: as §1

GB4 = test: as above; details: P. falciparum in erythrocytes, SYBR Green DNA, 72 h; series mostly up to 28.7 µM
In short: as §1

HB3 = test: as above; details: P. falciparum in erythrocytes, SYBR Green DNA, 72 h; series mostly up to 28.7 µM
In short: as §1

ICS = test: as above; details: P. falciparum in erythrocytes, SYBR Green DNA, 72 h; series mostly up to 28.7 µM
In short: as §1

JCK = test: as above; details: P. falciparum in erythrocytes, SYBR Green DNA, 72 h; series mostly up to 28.7 µM
In short: as §1

N140 = test: as above; details: P. falciparum in erythrocytes, SYBR Green DNA, 72 h; series mostly up to 28.7 µM
In short: as §1

P93_24 = test: as above; details: P. falciparum in erythrocytes, SYBR Green DNA, 72 h; series mostly up to 28.7 µM
In short: as §1

P94_40 = test: as above; details: P. falciparum in erythrocytes, SYBR Green DNA, 72 h; series mostly up to 28.7 µM
In short: as §1

PAD = test: as above; details: P. falciparum in erythrocytes, SYBR Green DNA, 72 h; series mostly up to 28.7 µM
In short: as §1

PC15 = test: as above; details: P. falciparum in erythrocytes, SYBR Green DNA, 72 h; series mostly up to 28.7 µM
In short: as §1

PC26 = test: as above; details: P. falciparum in erythrocytes, SYBR Green DNA, 72 h; series mostly up to 28.7 µM
In short: as §1

PC49 = test: as above; details: P. falciparum in erythrocytes, SYBR Green DNA, 72 h; series mostly up to 28.7 µM
In short: as §1

SC27B = test: as above; details: P. falciparum in erythrocytes, SYBR Green DNA, 72 h; series mostly up to 28.7 µM
In short: as §1

TAB109 = test: as above; details: P. falciparum in erythrocytes, SYBR Green DNA, 72 h; series mostly up to 28.7 µM
In short: as §1

TAB113 = test: as above; details: P. falciparum in erythrocytes, SYBR Green DNA, 72 h; series mostly up to 28.7 µM
In short: as §1

TAB165 = test: as above; details: P. falciparum in erythrocytes, SYBR Green DNA, 72 h; series mostly up to 28.7 µM
In short: as §1

W2 = test: as above; details: P. falciparum in erythrocytes, SYBR Green DNA, 72 h; series mostly up to 28.7 µM
In short: as §1

ATP-dependent 6-phosphofructokinase (Trypanosoma brucei brucei), sequence (O15648 whole entry, looked up): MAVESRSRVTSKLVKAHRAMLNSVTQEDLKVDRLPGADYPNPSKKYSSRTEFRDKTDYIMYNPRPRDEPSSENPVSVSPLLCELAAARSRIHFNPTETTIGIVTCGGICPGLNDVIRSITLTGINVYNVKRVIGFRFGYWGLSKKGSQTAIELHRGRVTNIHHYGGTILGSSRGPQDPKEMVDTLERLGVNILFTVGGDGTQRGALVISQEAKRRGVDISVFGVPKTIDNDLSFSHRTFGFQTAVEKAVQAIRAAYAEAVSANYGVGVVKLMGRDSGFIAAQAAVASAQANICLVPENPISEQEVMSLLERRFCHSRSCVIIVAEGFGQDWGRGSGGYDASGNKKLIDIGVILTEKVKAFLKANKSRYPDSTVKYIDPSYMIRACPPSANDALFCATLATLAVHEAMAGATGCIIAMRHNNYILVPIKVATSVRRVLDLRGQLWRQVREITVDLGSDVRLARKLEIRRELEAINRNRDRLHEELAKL
Ubiquitin carboxyl-terminal hydrolase 1 (Homo sapiens), sequence (O94782 whole entry, looked up): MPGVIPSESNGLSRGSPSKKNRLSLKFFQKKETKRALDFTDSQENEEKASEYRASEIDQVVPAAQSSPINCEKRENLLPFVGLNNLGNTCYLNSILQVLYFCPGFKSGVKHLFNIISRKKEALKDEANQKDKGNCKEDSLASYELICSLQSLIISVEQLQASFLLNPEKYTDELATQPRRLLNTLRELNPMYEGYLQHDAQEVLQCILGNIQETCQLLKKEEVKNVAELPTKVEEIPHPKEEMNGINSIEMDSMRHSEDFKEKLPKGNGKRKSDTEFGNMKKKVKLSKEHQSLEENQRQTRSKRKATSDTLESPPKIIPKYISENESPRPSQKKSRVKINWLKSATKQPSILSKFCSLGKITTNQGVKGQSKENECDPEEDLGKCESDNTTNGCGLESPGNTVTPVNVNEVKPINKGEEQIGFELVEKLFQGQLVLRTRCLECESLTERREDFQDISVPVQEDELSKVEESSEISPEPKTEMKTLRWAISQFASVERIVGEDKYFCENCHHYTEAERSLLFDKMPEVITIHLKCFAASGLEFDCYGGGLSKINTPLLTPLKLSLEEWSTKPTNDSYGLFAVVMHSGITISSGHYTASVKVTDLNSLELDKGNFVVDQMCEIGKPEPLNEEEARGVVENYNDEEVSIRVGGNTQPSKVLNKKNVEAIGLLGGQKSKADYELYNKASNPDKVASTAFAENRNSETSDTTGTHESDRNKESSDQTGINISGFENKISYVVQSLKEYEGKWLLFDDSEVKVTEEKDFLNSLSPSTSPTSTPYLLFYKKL
Luciferin 4-monooxygenase (Photinus pyralis), sequence (P08659 whole entry, looked up): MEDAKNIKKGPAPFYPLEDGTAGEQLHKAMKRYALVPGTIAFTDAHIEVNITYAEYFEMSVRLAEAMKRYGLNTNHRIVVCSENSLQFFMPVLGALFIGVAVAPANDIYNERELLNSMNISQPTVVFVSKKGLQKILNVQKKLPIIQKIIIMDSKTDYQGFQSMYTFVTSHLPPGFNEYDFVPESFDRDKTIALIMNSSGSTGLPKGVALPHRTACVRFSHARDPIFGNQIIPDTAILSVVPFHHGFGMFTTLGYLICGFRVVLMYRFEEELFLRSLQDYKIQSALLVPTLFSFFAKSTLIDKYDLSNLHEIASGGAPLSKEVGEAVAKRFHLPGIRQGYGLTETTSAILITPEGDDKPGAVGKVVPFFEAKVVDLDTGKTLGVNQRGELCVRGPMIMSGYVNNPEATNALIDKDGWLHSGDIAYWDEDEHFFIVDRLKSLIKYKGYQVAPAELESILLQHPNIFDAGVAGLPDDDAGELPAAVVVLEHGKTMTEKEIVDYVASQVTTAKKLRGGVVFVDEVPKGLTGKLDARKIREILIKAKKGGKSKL

Cc1cnc(C(=O)O)cn1
inactive: Potency [1] | Potency [2] | Potency [3] | Potency [4] | Potency [5] | Potency [6] | activity, negative = inhibition ([7]; parasite line A) 9.61% | activity, negative = inhibition ([7]; parasite line B) 7.1% | Potency (3D7) | Potency (7G8) | Potency (AA1029) | Potency (AS120) | Potency (ATS189) | Potency (ATS95) | Potency (C2A) | Potency (CP185) | Potency (CP191) | Potency (CP192) | Potency (CP194) | Potency (CP201) | Potency (CP203) | Potency (CP211) | Potency (CP215) | Potency (CP217) | Potency (CP237) | Potency (CP238) | Potency (CP247) | Potency (CP250) | Potency (CP252) | Potency (CP256) | Potency (CP260) | Potency (CP262) | Potency (CP265) | Potency (CP266) | Potency (CP268) | Potency (CP269) | Potency (CP286) | Potency (CP291) | Potency (CP297) | Potency (CP305) | Potency (CP315) | Potency (CP325) | Potency (CP329) | Potency (CP335) | Potency (DFO2036) | Potency (DIV14) | Potency (DIV17) | Potency (DIV30) | Potency (Dd2) | Potency (ECU) | Potency (FAB9) | Potency (GB4) | Potency (HB3) | Potency (ICS) | Potency (JCK) | Potency (N140) | Potency (P93_24) | Potency (P94_40) | Potency (PAD) | Potency (PC15) | Potency (PC26) | Potency (PC49) | Potency (SC27B) | Potency (TAB109) | Potency (TAB113) | Potency (TAB165) | Potency (W2)
